Drawing on ChEMBL document CHEMBL1201862, “PubChem BioAssay data set” (2004), this text covers GI50 for 11 substances.

Screen size: about 55,000 sequences; about 2,800 (5.1%) were called active. Rule as the data show it: active = GI50 up to about 1.1 µM and inactive = higher. A selection follows. Measured potencies and affinities stand elsewhere.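 96-well plates; 48 h exposure; 5 concentrations. Endpoints by linear interpolation between flanking doses. Not reached: highest tested concentration assigned. GI50 = concentration required for 50% inhibition of growth.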

For this test, the system named is SK-MEL-2. The experiment in a line: NCI tumour cell line growth inhibition, 48 h.
Substance “[Bis(aminomethyl)pentamethylenesilane]tetrachloropaltinum(IV), CHEMBL2146204” came in with a GI50 of 5.71 µM.
Take “[Bis(aminomethyl)dimethylsilane]tetrachloroplatinum(IV), CHEMBL2146190”: the GI50 stood at 19.1 µM.
Substance “[Bis(aminomethyl)tetramethylenesilane]dichloropaltinum(II), CHEMBL2146205” had a GI50 of 30.9 µM.
As to “[Bis(aminomethyl)dimethylsilane]dichloroplatinum (II), CHEMBL2146201”, the GI50 is 65.5 µM.
In the case of “[Bis(aminomethyl)ethylmethylsilane]tetrachloroplatinum(IV), CHEMBL2146192”, the GI50 stood at 5.5 µM.
Turning to CISPLATIN, CHEMBL11359, the GI50 turned out to be 5.07 µM.
For the substance “mu-(1,7-nanodiamine-N,N')bis-(cis-aminedichloroplatimum (II)), CHEMBL2146215”, the GI50 is 38.9 µM.
With “[Bis(aminomethyl)tetramethylenesilane]tetrachloropaltinum(IV), CHEMBL2146189” the figure was 6.64 µM.
“[Bis(aminomethyl)diethylsilane]tetrachloroplatinum(IV), CHEMBL2146203” had a GI50 of 3.1 µM.
For the substance “[Bis(aminomethyl)pentamethylenesilane]dichloropaltinum(II), CHEMBL2146202”, the GI50 worked out at 7.57 µM.
The substance “cis-Bis[[(trimethylsilyl)methyl]amino]tetrachloroplatinum(IV), CHEMBL2146191” yielded a GI50 of 2.88 µM.
